# The panel holds about 83,000 compounds, 20% with a hit somewhere; the sample as a whole holds those more often.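 For each line, cells grew in 96-well plates with the test compound present at a single concentration for 48 hours.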 Unmarked numbers belong to inactive results. Active and inactive are the calls of the source. How the source made its calls: active means growth percent below 10; inactive means the rest.
# Test system: MDA-MB-468 breast
# Test: NCI-60 one-dose screen, 48 h (100 = growth as untreated, 0 = no growth, -100 = all killed)
# Conditions: 10 µM unless noted
row,Compound,growth
1,Clc1ccc2c(NCCN3CCN(c4ccnc(N5CCCC5)n4)CC3)ccnc2c1,-4.71% (active)
2,Nc1nc2ccc([C@@H]3Nc4ccc5[nH]ncc5c4[C@H]4[C@H]5CCC(C5)[C@H]43)cc2s1,-14.4% (active)
3,Cc1cc(N(CCCNc2ccnc3cc(Cl)ccc23)Cc2ccco2)nc(Cl)n1,32.4%
4,C[C@@H]1C(=O)[C@@H]2C[C@@H](O)[C@@H](O)C[C@]2(C)[C@H]2CC[C@@]3(C)C(=C12)CC[C@@H]3[C@@](C)(O)[C@H](O)CCC(C)(C)O,103%
5,O=C(Nc1ccccc1)OCCc1ccccc1,99.2%
6,CCn1cc(C(=O)NN=C2CCCC2)c(=O)c2ccc(C)nc21,91.8%
7,O=C(CN(C(=O)Cn1c(=O)n2nnnc2c2ccccc21)c1ccccc1C(F)(F)F)Nc1ccc(C(F)(F)F)cc1,108%
8,CCCCCCCCCCCCCCCCCC1=NC(C)(C)CN1CCO,-69% (active)
9,Fc1cc2[nH]ncc2c2c3c(c(-c4cn[nH]c4)nc12)CCCC3,-22.4% (active)
10,O=C1CN(Cc2ccc(C(=O)NO)cc2)C(=O)[C@@H](Cc2ccccc2)N1,109%
11,N#Cc1c(NC(=O)NCc2ccccc2)sc2c1CCCC2,-33.5% (active)
12,O=C(Nc1nonc1-c1ccccc1)c1ccc(C(F)(F)F)cc1,101%
13,C[C@H](CCCC(=O)NCC#CCN1CCN(C)CC1)[C@H]1CC[C@H]2[C@@H]3CC[C@@H]4CC(=O)CC[C@]4(C)[C@H]3CC[C@]12C,91%
14,O=C(Nc1cccc(-n2cc(-c3ccncc3)c(-c3ccc(Cl)c(O)c3)n2)c1)Nc1ccc(Cl)c(Cl)c1,2.25% (active)
15,Cc1c(Cl)cccc1NC(=S)NC(=O)c1ccccc1,33.9%
16,Cc1[nH]c(C(=O)Nc2ccc(C(N)=O)cc2N2CCOC(C)C2)c(Cl)c1Cl (stereo not given),102%
17,OCCNc1nc(Nc2ccc(C3=NN(c4cc(Cl)cc(Cl)c4)C(c4ccc(C(F)(F)F)cc4)C3)cc2)nc(N2CCOCC2)n1 (stereo not given),66.7%
18,CC(C)C(C)C(N)C(=O)O (stereo not given),107%
19,O=C1COCCN1c1ccc(Nc2nc(Cl)nc(N3CCOCC3)n2)cc1,87.2%
20,Cc1cccc[n+]1C1c2ccccc2-c2ccccc21,68.5%

row,Compound,growth
1,CCCCCCCCCCCCCCCCOP(=O)([O-])OCC[N+](C)(C)C,-24% (active)
2,N#C/C(=C\c1ccc(-c2ccc(Br)cc2)o1)c1nc(-c2ccco2)cs1,-26.8% (active)
3,COc1ccc(CSc2nc3cc(OC)c(OC)cc3c(=O)n2-c2ccc(Cl)cc2)cc1,103%
4,CN(C)c1ccc2[nH]c3c(C(N)=O)cc(=O)c(=O)c=3oc2c1,59.2%
5,CN1CCN(Cc2ccc(NC(=O)c3cncc(C#Cc4cnc5ccc(N)nn45)c3)cc2C(F)(F)F)CC1,25.5%
6,C=C1C(=O)O[C@H]2[C@H]1CC/C(COC(=O)c1cc3cc(Cl)ccc3[nH]1)=C\CC[C@@]1(C)O[C@@H]21,-59.6% (active)
7,Nc1cc(Br)c(-c2nn3c(CCC(=O)c4nc5ccccc5[nH]4)nnc3s2)c(Br)c1,91.8%
8,CCOC(=O)C/C(=N\Nc1cc(=O)[nH]c2ccc(OC)cc12)C(=O)OCC,89.1%
9,Cn1cc(-c2nc(-c3c[nH]c4ncc(F)cc34)cs2)c2cccnc21,-0.356% (active)
10,CC1=C(O)C(=O)C(c2c(C)cc(C)c(Br)c2C)=C(O)C1=O,85.8%
11,[Ag].[Ag].[NH-]S(=O)(=O)c1ccc(N=Nc2cc(N=Nc3ccc(S([NH-])(=O)=O)cc3)c3c(NC(=O)C(Cl)Cl)cccc3c2OC(=O)C(Cl)Cl)cc1.[c-]1nccs1.[c-]1nccs1,61.4%
12,O=C(c1ccc2ncc(-c3nc(NC4CC4)ncc3F)n2c1)N1CCOCC1,32.8%
13,O=C(CN1C(=O)S/C(=C\C(Cl)=C\c2ccccc2)C1=O)NC1C=CS(=O)(=O)C1 (stereo not given),-54.5% (active)
14,O=S(=O)(NCCNc1nccc(-c2c(-c3ccc(F)c(O)c3)nc3sccn23)n1)c1ccc(F)cc1,29.3%
15,O=C(CNC(=O)c1cccc2ccccc12)Nc1ccccc1Oc1ccccc1,19.7%
16,CNC1=C([N+](=O)[O-])C(c2ccc(OC)cc2)C(C#N)=C(c2cccs2)O1 (stereo not given),117%
17,CCOc1ccc(NC(=O)CSc2oc(-c3ccccc3)nc2S(=O)(=O)c2ccc(C)cc2)cc1,53%
18,CN(C)CCCC(C#N)c1ccccc1 (stereo not given),108%
19,O=C(/C=C/c1cccc(O)c1)c1ccc(O)cc1,40.9%
20,CSc1[nH]c(=O)ncc1F,98.1%

# Reference: PubChem BioAssay (NCI)
